{"source": "PubChem BioAssay (EPA / NIEHS)", "details_in_all_cases": "mRNA level, 48 h; actives raise or lower the signal", "key": {"[1]": {"read-out": "ABC Transporter (ABCC3), ABCC3 (gene 8714)", "experiment": "LTEA_HepaRG_ABCC3: Life Technologies and Expression Analysis (LTEA) Assay for ABC Transporter (ABCC3) using HepaRG (AID 2283462)", "method_in_brief": "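Transcript level by TaqMan qRT-PCR, normalised to three housekeeping genes, fitted in both directions relative to vehicle. Chemicals tested in duplicate at eight half-log concentrations up to 100 uM for 48 h on HepaRG cells (0.5% DMSO).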"}, "[2]": {"read-out": "ABC Transporter (ABCB11), ABCB11 (gene 8647)", "experiment": "LTEA_HepaRG_ABCB11: Life Technologies and Expression Analysis (LTEA) Assay for ABC Transporter (ABCB11) using HepaRG (AID 2283463)", "method_in_brief": "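ABCB11 transcript levels are read by Fluidigm TaqMan qRT-PCR after 48 h chemical treatment of human HepaRG cells. Concentrations span 100 uM downward in half-log steps with 0.5% DMSO; gain or loss is fitted against DMSO controls.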"}, "[3]": {"read-out": "ABC Transporter (ABCC2), ABCC2 (gene 1244)", "experiment": "LTEA_HepaRG_ABCC2: Life Technologies and Expression Analysis (LTEA) Assay for ABC Transporter (ABCC2) using HepaRG (AID 2283464)", "method_in_brief": "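Endpoint is ABCC2 transcript level from qRT-PCR, normalized to three housekeeping genes and fitted bidirectionally relative to DMSO. Human HepaRG cells received test chemical for 48 h at up to 100 uM (8 points, half-log steps, 0.5% DMSO), duplicate wells.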"}, "[4]": {"read-out": "Broad substrate specificity ATP-binding cassette transporter ABCG2 (Homo sapiens) (UniProt Q9UNQ0)", "experiment": "LTEA_HepaRG_ABCG2: Life Technologies and Expression Analysis (LTEA) Assay for ABC Transporter (ABCG2) using HepaRG (AID 2283465)", "method_in_brief": "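Read-out is ABCG2 mRNA induction or loss quantified by qRT-PCR after 48 h chemical treatment of human HepaRG cells, normalized to three housekeeping genes. Concentrations reached 100 uM top in half-log steps; fitting was bidirectional against 0.5% DMSO.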"}, "[5]": {"read-out": "Alkaline Phosphatase, Placental (ALPP) gene, ALPP (gene 250)", "experiment": "LTEA_HepaRG_ALPP: Life Technologies and Expression Analysis (LTEA) Assay for Alkaline Phosphatase, Placental (ALPP) gene using HepaRG (AID 2283468)", "method_in_brief": "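ALPP transcript level, measured by qRT-PCR and normalized to three housekeeping genes (ACTB, GAPDH, POLR2A), after 48 h dosing of differentiated HepaRG in serum-free induction medium. Top concentration 100 uM with half-log dilutions (8 points, 0.5% DMSO, duplicates); bidirectional fitting relative to DMSO.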"}, "[6]": {"read-out": "Bcl-2 (BAD) gene, BAD (gene 572)", "experiment": "LTEA_HepaRG_BAD: Life Technologies and Expression Analysis (LTEA) Assay for Bcl-2 (BAD) gene using HepaRG (AID 2283469)", "method_in_brief": "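BAD transcript change, measured by qRT-PCR against three housekeeping genes and fitted in both directions relative to 0.5% DMSO, after 48 h chemical treatment of human HepaRG liver cells at concentrations up to 100 uM.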"}, "[7]": {"read-out": "Bcl-2 (BAX) gene, BAX (gene 581)", "experiment": "LTEA_HepaRG_BAX: Life Technologies and Expression Analysis (LTEA) Assay for Bcl-2 (BAX) gene using HepaRG (AID 2283470)", "method_in_brief": "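Differentiated human HepaRG cells, plated 48 h then switched to serum-free induction medium, were exposed 48 h to 8 half-log concentrations up to 100 uM in 0.5% DMSO; BAX mRNA measured by qRT-PCR, normalized to ACTB, GAPDH, POLR2A.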"}, "[8]": {"read-out": "adenosine kinase (ADK) gene, ADK (gene 132)", "experiment": "LTEA_HepaRG_ADK: Life Technologies and Expression Analysis (LTEA) Assay for adenosine kinase (ADK) gene using HepaRG (AID 2283471)", "method_in_brief": "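HepaRG (human liver), 48 h chemical exposure, 8-pt half-log series, top 100 uM, 0.5% DMSO vehicle. Readout: ADK mRNA by qRT-PCR vs housekeeping genes; bidirectional curve fit relative to DMSO baseline.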"}, "[9]": {"read-out": "Alpha-fetoprotein (AFP) gene, AFP (gene 174)", "experiment": "LTEA_HepaRG_AFP: Life Technologies and Expression Analysis (LTEA) Assay for Alpha-fetoprotein (AFP) gene using HepaRG (AID 2283472)", "method_in_brief": "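Human HepaRG cells plated 48 h, then switched to serum-free induction medium and exposed in duplicate for 48 h to 8-point half-log series from 100 uM in 0.5% DMSO. AFP mRNA by qRT-PCR, normalized to ACTB, GAPDH, POLR2A; bidirectional fit versus DMSO.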"}, "[10]": {"read-out": "BCL2L11 (gene 10018)", "experiment": "LTEA_HepaRG_BCL2L11: Life Technologies and Expression Analysis (LTEA) Assay for Bcl-2 (BCL2L11) gene using HepaRG (AID 2283473)", "method_in_brief": "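BCL2L11 transcript levels are measured by Fluidigm qRT-PCR, normalized to three housekeeping genes. HepaRG cultures were plated 48 h, then treated 48 h with test chemical (top 100 uM, half-log, 0.5% DMSO vehicle); curves were fitted bidirectionally against DMSO.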"}, "[11]": {"read-out": "Apolipoprotein A-V (APOA5) gene, APOA5 (gene 116519)", "experiment": "LTEA_HepaRG_APOA5: Life Technologies and Expression Analysis (LTEA) Assay for Apolipoprotein A-V (APOA5) gene using HepaRG (AID 2283474)", "method_in_brief": "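APOA5 transcript levels were quantified by qRT-PCR, normalized to three housekeeping genes, after 48 h chemical treatment of HepaRG cells (8 points, 100 uM maximum, half-log steps, 0.5% DMSO). Curves fitted in both directions against vehicle.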"}, "[12]": {"read-out": "Apoptosis regulator Bcl-2 (Homo sapiens) (UniProt P10415)", "experiment": "LTEA_HepaRG_BCL2: Life Technologies and Expression Analysis (LTEA) Assay for Bcl-2 gene using HepaRG (AID 2283475)", "method_in_brief": "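Differentiated HepaRG cells in serum-free induction medium were exposed for 48 h to eight half-log concentrations up to 100 uM in 0.5% DMSO, in duplicate. BCL2 mRNA was quantified by TaqMan qRT-PCR normalised to ACTB, GAPDH and POLR2A, with bidirectional fitting versus DMSO.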"}, "[13]": {"read-out": "Bcl-2 (BID) gene, BID (gene 637)", "experiment": "LTEA_HepaRG_BID: Life Technologies and Expression Analysis (LTEA) Assay for Bcl-2 (BID) gene using HepaRG (AID 2283476)", "method_in_brief": "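Differentiated HepaRG cells in serum-free induction medium were exposed in duplicate for 48 h to eight half-log concentrations up to 100 uM in 0.5% DMSO. BID mRNA was quantified by qRT-PCR, normalized to ACTB, GAPDH and POLR2A.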"}, "[14]": {"read-out": "Cytochrome P450 (CYP24A1), CYP24A1 (gene 1591)", "experiment": "LTEA_HepaRG_CYP24A1: Life Technologies and Expression Analysis (LTEA) Assay for Cytochrome P450 (CYP24A1) using HepaRG (AID 2283478)", "method_in_brief": "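mRNA of CYP24A1 quantified by TaqMan qRT-PCR (ACTB/GAPDH/POLR2A normalization) after 48 h chemical exposure of HepaRG cells, top concentration 100 uM, half-log steps, 0.5% DMSO vehicle, duplicates. Curves fitted bidirectionally against DMSO baseline.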"}, "[15]": {"read-out": "Cytochrome P450 (CYP1A2), CYP1A2 (gene 1544)", "experiment": "LTEA_HepaRG_CYP1A2: Life Technologies and Expression Analysis (LTEA) Assay for Cytochrome P450 (CYP1A2) using HepaRG (AID 2283479)", "method_in_brief": "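CYP1A2 transcript measured by TaqMan qRT-PCR against three housekeeping genes after 48-hour chemical exposure of HepaRG cells. Eight-point half-log series topping at 100 uM in 0.5% DMSO, duplicates; gain or loss fitted relative to vehicle.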"}, "[16]": {"read-out": "cysteine-aspartic acid protease (CASP8), CASP8 (gene 841)", "experiment": "LTEA_HepaRG_CASP8: Life Technologies and Expression Analysis (LTEA) Assay for cysteine-aspartic acid protease (CASP8) using HepaRG (AID 2283480)", "method_in_brief": "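HepaRG, 48 h exposure, duplicate wells; 8 conc, half-log from 100 uM, 0.5% DMSO. Serum-free induction medium. CASP8 mRNA by TaqMan qRT-PCR, norm. ACTB/GAPDH/POLR2A; gain/loss fitted vs DMSO.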"}, "[17]": {"read-out": "Cytochrome P450 (CYP2B6), CYP2B6 (gene 1555)", "experiment": "LTEA_HepaRG_CYP2B6: Life Technologies and Expression Analysis (LTEA) Assay for Cytochrome P450 (CYP2B6) using HepaRG (AID 2283481)", "method_in_brief": "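CYP2B6 transcript level quantified by qRT-PCR against three housekeeping genes, fitted bidirectionally relative to DMSO. HepaRG cultures received chemicals for 48 h, 8-point half-log series from 100 uM in 0.5% DMSO, duplicate wells, serum-free induction medium.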"}, "[18]": {"read-out": "Cytochrome P450 2C19 (Homo sapiens) (UniProt P33261)", "experiment": "LTEA_HepaRG_CYP2C19: Life Technologies and Expression Analysis (LTEA) Assay for CYP2C19 using HepaRG (AID 2283482)", "method_in_brief": "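CYP2C19 transcript levels by qRT-PCR, normalized to three housekeeping genes, in HepaRG cells after 48 h chemical exposure. Eight-point half-log series topping at 100 uM, 0.5% DMSO vehicle. Increases and decreases both fitted against DMSO.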"}, "[19]": {"read-out": "CYP2C8 (gene 1558)", "experiment": "LTEA_HepaRG_CYP2C8: Life Technologies and Expression Analysis (LTEA) Assay for CYP2C8 using HepaRG (AID 2283483)", "method_in_brief": "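CYP2C8 mRNA induction or loss, by qRT-PCR normalized to ACTB/GAPDH/POLR2A, is read in HepaRG cells after 48 h treatment. Concentrations run from 100 uM down in half-log dilutions, with 0.5% DMSO as vehicle and baseline.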"}, "[20]": {"read-out": "Peroxisomal acyl-coenzyme A oxidase 1 (ACOX1) gene, ACOX1 (gene 51)", "experiment": "LTEA_HepaRG_ACOX1: Life Technologies and Expression Analysis (LTEA) Assay for Peroxisomal acyl-coenzyme A oxidase 1 (ACOX1) gene using HepaRG (AID 2283467)", "method_in_brief": "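Measured by qRT-PCR against three housekeeping genes: ACOX1 transcript change in human HepaRG cells after 48 h dosing. Concentrations ran up to 100 uM in half-log steps. Curves were fitted bidirectionally relative to 0.5% DMSO.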"}}, "note": "The source made the active and inactive calls. The calls were made as follows: active = hit-call score of the fitted dose curve at least 0.9, where 1 is the maximum; inactive = score below 0.9.", "data": [{"smiles": "CN(Cc1cnc2nc(N)nc(N)c2n1)c1ccc(C(=O)N[C@@H](CCC(=O)O)C(=O)O)cc1", "values": [{"measurement": "outcome", "setting": "[1]", "result": "inactive"}, {"measurement": "AC50", "setting": "[2]", "result": "206 nM (active)"}, {"measurement": "outcome", "setting": "[3]", "result": "inactive"}, {"measurement": "outcome", "setting": "[4]", "result": "inactive"}, {"measurement": "outcome", "setting": "[5]", "result": "inactive"}, {"measurement": "outcome", "setting": "[6]", "result": "inactive"}, {"measurement": "outcome", "setting": "[7]", "result": "inactive"}, {"measurement": "outcome", "setting": "[8]", "result": "inactive"}, {"measurement": "AC50", "setting": "[9]", "result": "231 nM (active)"}, {"measurement": "outcome", "setting": "[10]", "result": "inactive"}, {"measurement": "outcome", "setting": "[11]", "result": "inactive"}, {"measurement": "outcome", "setting": "[12]", "result": "inactive"}, {"measurement": "outcome", "setting": "[13]", "result": "inactive"}, {"measurement": "outcome", "setting": "[14]", "result": "inactive"}, {"measurement": "AC50", "setting": "[15]", "result": "97.4 nM (active)"}, {"measurement": "outcome", "setting": "[16]", "result": "inactive"}, {"measurement": "AC50", "setting": "[17]", "result": "160 nM (active)"}, {"measurement": "outcome", "setting": "[18]", "result": "inactive"}, {"measurement": "outcome", "setting": "[19]", "result": "inactive"}]}, {"smiles": "OCC(CO)(CBr)CBr", "values": [{"measurement": "outcome", "setting": "[1]", "result": "inactive"}, {"measurement": "outcome", "setting": "[2]", "result": "inactive"}, {"measurement": "outcome", "setting": "[3]", "result": "inactive"}, {"measurement": "outcome", "setting": "[4]", "result": "inactive"}, {"measurement": "outcome", "setting": "[20]", "result": "inactive"}, {"measurement": "outcome", "setting": "[5]", "result": "inactive"}, {"measurement": "outcome", "setting": "[6]", "result": "inactive"}, {"measurement": "outcome", "setting": "[7]", "result": "inactive"}, {"measurement": "outcome", "setting": "[8]", "result": "inactive"}, {"measurement": "outcome", "setting": "[9]", "result": "inactive"}, {"measurement": "outcome", "setting": "[10]", "result": "inactive"}, {"measurement": "outcome", "setting": "[11]", "result": "inactive"}, {"measurement": "outcome", "setting": "[13]", "result": "inactive"}, {"measurement": "outcome", "setting": "[14]", "result": "inactive"}, {"measurement": "outcome", "setting": "[15]", "result": "inactive"}, {"measurement": "outcome", "setting": "[16]", "result": "inactive"}, {"measurement": "outcome", "setting": "[17]", "result": "inactive"}, {"measurement": "outcome", "setting": "[18]", "result": "inactive"}, {"measurement": "outcome", "setting": "[19]", "result": "inactive"}]}]}
